Holding throughout (experiment): DAPPL (digital affinity profiling via proximity ligation, sequencing); 10 mM Tris-HCl pH 7.5, 50 mM NaCl, 1 mM DTT, 4% glycerol, room temperature, 30 min; GST-TFs on glutathione beads, 16-mer random dsDNA library, 0.1% formaldehyde crosslink after washing; high values mean tight binding
In one assay the target is T1, FEV (Homo sapiens, UniProt Q99581 1-238).
T1 sequence: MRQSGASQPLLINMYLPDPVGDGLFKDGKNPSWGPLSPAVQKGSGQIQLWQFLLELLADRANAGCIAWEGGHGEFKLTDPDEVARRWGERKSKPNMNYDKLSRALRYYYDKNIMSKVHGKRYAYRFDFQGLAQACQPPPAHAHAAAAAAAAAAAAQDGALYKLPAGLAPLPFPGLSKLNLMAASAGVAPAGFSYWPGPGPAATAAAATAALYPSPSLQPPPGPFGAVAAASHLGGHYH
The conditions noted are these: protein: recombinant; tags: N-terminal GST; dsDNA, one strand shown. The method, boiled down:
(§1)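 In yeast, human transcription factors were expressed with a GST fusion, then pulled down on glutathione beads and given DNA barcodes. Pooled with a tag-only sample, they were exposed to 200 nmole of a 16-mer random double-stranded DNA library (Tris/NaCl/DTT/glycerol buffer, room temperature, 30 min), washed, crosslinked with 0.1% formaldehyde, proximity-ligated using BsaI/T4 ligase for 1 h at 37 °C, PCR-amplified and read on an Illumina NextSeq500. Each hexamer's frequency of reads for a factor, divided by the matching frequency for the tag-only sample, gives the binding signal.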

A further assay has as its target ETV5 (Homo sapiens, UniProt P41161 1-510). The conditions noted are these: protein: recombinant; tags: N-terminal GST; dsDNA, one strand shown. The method, boiled down:
as §1

The target of another assay is HSF1 (Homo sapiens, UniProt Q00613 1-529). The conditions noted are these: protein: recombinant; tags: N-terminal GST; chain copies: 3; dsDNA, one strand shown. The method, boiled down:
as §1

The next assay concerns the target T2, SPIC (Homo sapiens, UniProt Q8N5J4 1-248).
T2 sequence: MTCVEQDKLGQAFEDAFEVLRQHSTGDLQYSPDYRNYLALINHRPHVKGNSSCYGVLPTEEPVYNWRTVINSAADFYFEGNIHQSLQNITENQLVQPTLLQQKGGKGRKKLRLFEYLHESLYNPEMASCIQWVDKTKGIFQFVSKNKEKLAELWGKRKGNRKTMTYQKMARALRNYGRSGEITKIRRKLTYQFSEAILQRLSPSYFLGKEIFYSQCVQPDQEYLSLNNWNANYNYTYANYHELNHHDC
The following applies: protein: recombinant; tags: N-terminal GST; dsDNA, one strand shown. The method, boiled down:
as §1

The next assay addresses ELF4 (Homo sapiens, UniProt Q99607 1-663). The conditions noted are these: protein: recombinant; tags: N-terminal GST; dsDNA, one strand shown. The method, boiled down:
as §1

Another assay concerns the target T3, ELK4 (Homo sapiens, UniProt P28324-2 1-405).
T3 sequence: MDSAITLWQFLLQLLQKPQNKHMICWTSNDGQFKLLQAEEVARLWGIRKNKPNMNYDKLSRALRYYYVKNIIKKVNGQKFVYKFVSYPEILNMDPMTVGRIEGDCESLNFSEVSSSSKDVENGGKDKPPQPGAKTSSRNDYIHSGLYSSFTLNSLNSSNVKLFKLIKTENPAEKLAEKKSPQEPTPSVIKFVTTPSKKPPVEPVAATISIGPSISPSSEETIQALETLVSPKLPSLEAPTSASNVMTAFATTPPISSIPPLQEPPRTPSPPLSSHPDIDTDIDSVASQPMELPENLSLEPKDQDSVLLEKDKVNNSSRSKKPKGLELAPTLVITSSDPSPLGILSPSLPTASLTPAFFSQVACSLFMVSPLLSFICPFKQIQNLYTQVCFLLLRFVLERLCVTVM
The conditions noted are these: protein: recombinant; tags: N-terminal GST; dsDNA, one strand shown. The method, boiled down: as §1

A further assay deals with T4, ETV2 (Homo sapiens, UniProt O00321 1-342).
T4 sequence: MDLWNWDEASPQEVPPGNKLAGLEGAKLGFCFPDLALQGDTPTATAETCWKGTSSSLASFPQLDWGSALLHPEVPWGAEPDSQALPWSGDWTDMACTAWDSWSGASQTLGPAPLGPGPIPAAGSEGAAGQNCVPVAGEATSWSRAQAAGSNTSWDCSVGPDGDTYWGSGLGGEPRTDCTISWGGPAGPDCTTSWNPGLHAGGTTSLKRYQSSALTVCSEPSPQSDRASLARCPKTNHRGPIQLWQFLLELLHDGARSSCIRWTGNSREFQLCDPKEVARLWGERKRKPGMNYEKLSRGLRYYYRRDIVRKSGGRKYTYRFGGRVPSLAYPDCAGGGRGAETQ
The conditions noted are these: protein: recombinant; tags: N-terminal GST; dsDNA, one strand shown. The method in brief: as §1

The target in a further assay is T5, ELF3 (Homo sapiens, UniProt P78545 1-371).
T5 sequence: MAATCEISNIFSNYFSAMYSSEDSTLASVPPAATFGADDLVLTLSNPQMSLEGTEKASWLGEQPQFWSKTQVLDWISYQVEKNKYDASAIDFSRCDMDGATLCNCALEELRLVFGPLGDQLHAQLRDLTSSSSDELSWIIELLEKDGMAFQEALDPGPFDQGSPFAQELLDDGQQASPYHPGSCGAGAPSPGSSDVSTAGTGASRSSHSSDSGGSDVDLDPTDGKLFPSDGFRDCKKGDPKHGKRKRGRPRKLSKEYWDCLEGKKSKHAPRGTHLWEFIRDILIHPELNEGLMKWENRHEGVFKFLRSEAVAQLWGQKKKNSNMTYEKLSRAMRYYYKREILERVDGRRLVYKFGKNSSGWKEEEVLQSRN
The following applies: protein: recombinant; tags: N-terminal GST; dsDNA, one strand shown. The method in brief:
as §1

A further assay has as its target CRX (Homo sapiens, UniProt O43186 1-299). The conditions noted are these: protein: recombinant; tags: N-terminal GST; dsDNA, one strand shown. The method in brief: as §1
For the next assay, the target named is ETV1 (Homo sapiens, UniProt P50549 1-477). The conditions noted are these: protein: recombinant; tags: N-terminal GST; dsDNA, one strand shown. The method, boiled down:
as §1

For the next assay, the target named is T6, ERF (Homo sapiens, UniProt P50548 1-548).
T6 sequence: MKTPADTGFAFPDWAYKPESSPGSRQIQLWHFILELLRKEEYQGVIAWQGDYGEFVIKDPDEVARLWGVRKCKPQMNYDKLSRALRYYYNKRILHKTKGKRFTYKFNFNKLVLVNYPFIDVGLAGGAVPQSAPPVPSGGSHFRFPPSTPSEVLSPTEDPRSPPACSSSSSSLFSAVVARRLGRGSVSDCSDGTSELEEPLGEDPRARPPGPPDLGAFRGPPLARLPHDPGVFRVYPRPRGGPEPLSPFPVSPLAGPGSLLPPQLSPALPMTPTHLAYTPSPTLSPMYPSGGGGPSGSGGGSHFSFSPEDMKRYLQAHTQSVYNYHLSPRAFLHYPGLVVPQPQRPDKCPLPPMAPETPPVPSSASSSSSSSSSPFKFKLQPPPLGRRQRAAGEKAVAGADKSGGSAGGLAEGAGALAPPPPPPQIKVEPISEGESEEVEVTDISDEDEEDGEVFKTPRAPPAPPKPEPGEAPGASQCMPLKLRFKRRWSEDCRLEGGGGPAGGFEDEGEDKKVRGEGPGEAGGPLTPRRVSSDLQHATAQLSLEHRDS
The conditions noted are these: protein: recombinant; tags: N-terminal GST; dsDNA, one strand shown. The method, boiled down: as §1

The next assay has as its target T7, ETV3L (Homo sapiens, UniProt Q6ZN32 1-361).
T7 sequence: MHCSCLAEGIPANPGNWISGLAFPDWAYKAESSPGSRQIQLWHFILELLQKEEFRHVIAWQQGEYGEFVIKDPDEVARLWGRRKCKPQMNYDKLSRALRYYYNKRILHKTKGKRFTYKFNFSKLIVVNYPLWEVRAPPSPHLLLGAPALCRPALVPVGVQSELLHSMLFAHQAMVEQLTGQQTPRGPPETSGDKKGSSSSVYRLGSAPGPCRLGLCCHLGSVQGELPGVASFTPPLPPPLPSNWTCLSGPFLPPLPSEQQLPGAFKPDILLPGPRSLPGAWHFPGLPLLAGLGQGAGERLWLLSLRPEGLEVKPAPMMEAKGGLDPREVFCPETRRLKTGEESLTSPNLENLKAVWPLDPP
The conditions noted are these: protein: recombinant; tags: N-terminal GST; dsDNA, one strand shown. The method, boiled down: as §1

The target of a further assay is T8, ETS2 (Homo sapiens, UniProt P15036 1-469).
T8 sequence: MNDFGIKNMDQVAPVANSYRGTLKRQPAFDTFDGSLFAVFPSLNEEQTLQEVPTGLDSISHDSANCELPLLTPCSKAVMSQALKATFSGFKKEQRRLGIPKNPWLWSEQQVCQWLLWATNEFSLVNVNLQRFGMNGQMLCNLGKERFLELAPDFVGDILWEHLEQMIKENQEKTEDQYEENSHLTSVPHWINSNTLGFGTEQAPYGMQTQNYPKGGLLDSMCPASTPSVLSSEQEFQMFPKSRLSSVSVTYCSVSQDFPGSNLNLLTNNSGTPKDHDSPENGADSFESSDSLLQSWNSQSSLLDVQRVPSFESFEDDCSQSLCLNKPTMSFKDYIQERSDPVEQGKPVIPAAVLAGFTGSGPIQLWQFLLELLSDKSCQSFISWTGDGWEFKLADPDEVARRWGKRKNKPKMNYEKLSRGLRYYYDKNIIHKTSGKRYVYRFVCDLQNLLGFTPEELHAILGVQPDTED
The conditions noted are these: protein: recombinant; tags: N-terminal GST; dsDNA, one strand shown. The method, boiled down:
as §1

The target of the next assay is T9, SPDEF (Homo sapiens, UniProt O95238 1-335).
T9 sequence: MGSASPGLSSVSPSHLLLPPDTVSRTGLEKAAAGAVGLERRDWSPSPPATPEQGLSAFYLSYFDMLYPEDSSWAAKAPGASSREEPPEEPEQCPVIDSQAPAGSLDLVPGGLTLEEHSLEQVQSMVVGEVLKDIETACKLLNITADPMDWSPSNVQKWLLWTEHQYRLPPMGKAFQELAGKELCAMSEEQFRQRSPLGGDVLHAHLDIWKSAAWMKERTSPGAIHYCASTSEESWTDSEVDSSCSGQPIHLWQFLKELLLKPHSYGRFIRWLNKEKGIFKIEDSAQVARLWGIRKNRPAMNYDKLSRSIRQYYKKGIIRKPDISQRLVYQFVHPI
The following applies: protein: recombinant; tags: N-terminal GST; dsDNA, one strand shown. The method, boiled down:
as §1

The target of another assay is T10, ETV7 (Homo sapiens, UniProt Q9Y603 1-341).
T10 sequence: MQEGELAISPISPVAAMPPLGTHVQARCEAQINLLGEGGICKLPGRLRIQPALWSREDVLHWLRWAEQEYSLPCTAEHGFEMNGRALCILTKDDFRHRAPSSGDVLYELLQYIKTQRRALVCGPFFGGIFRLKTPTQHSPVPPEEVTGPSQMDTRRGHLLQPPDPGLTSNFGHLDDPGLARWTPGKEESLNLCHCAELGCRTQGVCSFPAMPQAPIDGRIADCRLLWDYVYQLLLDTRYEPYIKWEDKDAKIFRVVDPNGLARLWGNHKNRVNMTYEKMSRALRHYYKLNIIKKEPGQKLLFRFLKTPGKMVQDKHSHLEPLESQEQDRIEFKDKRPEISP
The following applies: protein: recombinant; tags: N-terminal GST; dsDNA, one strand shown. The method in brief:
as §1

The next assay deals with T11, ELF5 (Homo sapiens, UniProt Q9UKW6-2 1-255).
T11 sequence: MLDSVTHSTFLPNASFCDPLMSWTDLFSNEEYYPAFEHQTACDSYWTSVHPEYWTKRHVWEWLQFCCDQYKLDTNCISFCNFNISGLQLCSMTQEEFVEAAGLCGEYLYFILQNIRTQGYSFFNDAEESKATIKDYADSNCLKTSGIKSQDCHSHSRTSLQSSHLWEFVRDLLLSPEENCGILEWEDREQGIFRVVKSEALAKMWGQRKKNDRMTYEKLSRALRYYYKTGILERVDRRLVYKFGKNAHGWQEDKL
The following applies: protein: recombinant; tags: N-terminal GST; dsDNA, one strand shown. The method in brief: as §1

In another assay the target is T12, ETV3 (Homo sapiens, UniProt P41162-2 1-143).
T12 sequence: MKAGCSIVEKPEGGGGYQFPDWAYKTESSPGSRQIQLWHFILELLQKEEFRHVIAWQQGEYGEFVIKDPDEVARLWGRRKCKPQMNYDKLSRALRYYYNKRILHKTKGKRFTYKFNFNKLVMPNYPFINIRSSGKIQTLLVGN
The conditions noted are these: protein: recombinant; tags: N-terminal GST; dsDNA, one strand shown. The method, boiled down:
as §1

Another assay has as its target ETV6 (Homo sapiens, UniProt P41212 1-452). The following applies: protein: recombinant; tags: N-terminal GST; dsDNA, one strand shown. The method, boiled down: as §1

Here are results for one sequence from publication PMC7862700, “An all-to-all approach to the identification of sequence-specific readers for epigenetic DNA modifications on cytosine”.

ETV1, sequence (P50549 whole entry): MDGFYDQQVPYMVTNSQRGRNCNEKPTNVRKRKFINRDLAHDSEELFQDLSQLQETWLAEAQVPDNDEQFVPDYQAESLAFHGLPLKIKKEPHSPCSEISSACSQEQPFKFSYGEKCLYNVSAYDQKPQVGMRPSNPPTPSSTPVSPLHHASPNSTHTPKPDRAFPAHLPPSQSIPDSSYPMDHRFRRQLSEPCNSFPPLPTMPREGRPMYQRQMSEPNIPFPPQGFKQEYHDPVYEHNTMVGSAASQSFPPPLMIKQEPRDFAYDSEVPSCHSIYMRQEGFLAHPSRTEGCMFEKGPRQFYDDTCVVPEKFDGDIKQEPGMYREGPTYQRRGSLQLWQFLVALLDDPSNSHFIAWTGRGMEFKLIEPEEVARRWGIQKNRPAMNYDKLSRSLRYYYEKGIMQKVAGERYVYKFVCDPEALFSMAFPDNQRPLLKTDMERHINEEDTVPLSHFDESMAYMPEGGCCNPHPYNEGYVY
HSF1, sequence (Q00613 whole entry): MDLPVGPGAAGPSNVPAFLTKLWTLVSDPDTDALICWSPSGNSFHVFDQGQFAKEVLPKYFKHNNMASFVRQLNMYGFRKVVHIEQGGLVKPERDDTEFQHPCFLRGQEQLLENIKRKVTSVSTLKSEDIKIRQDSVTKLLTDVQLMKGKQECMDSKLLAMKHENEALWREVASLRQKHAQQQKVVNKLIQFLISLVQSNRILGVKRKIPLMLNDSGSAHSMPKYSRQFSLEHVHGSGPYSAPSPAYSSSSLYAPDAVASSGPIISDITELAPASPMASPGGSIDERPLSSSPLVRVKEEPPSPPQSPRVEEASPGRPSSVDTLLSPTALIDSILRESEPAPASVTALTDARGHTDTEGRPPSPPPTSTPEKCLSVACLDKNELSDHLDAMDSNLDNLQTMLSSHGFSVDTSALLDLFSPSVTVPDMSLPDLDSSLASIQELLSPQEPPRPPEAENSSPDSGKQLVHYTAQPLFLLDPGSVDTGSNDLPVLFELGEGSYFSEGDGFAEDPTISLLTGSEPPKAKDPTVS
ETV5, sequence (P41161 whole entry): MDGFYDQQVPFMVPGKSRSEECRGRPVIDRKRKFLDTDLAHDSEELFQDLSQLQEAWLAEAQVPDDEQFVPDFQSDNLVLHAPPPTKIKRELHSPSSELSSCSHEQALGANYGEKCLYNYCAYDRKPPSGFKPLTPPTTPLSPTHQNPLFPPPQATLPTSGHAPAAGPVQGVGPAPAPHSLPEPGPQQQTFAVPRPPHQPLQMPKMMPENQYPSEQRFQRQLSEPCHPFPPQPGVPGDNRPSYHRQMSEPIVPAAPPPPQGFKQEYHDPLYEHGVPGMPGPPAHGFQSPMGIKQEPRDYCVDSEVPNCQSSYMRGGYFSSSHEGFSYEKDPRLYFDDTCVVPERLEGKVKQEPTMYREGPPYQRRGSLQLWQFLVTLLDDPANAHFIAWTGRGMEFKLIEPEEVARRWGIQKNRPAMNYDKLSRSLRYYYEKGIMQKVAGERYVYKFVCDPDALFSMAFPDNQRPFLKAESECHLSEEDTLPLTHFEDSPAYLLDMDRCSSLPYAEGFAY
ETV6, sequence (P41212 whole entry): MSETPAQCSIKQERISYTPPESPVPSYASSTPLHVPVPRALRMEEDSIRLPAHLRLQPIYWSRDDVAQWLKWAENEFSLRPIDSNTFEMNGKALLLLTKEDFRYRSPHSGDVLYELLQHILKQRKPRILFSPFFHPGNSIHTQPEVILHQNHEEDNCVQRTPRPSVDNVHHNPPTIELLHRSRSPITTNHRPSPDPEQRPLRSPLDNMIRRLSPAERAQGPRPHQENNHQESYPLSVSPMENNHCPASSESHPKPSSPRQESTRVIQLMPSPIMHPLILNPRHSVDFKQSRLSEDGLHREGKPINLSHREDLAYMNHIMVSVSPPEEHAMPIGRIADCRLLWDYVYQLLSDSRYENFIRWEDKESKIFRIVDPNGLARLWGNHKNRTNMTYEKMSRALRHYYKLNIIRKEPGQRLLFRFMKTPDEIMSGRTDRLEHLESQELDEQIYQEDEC
ELF4, sequence (Q99607 whole entry): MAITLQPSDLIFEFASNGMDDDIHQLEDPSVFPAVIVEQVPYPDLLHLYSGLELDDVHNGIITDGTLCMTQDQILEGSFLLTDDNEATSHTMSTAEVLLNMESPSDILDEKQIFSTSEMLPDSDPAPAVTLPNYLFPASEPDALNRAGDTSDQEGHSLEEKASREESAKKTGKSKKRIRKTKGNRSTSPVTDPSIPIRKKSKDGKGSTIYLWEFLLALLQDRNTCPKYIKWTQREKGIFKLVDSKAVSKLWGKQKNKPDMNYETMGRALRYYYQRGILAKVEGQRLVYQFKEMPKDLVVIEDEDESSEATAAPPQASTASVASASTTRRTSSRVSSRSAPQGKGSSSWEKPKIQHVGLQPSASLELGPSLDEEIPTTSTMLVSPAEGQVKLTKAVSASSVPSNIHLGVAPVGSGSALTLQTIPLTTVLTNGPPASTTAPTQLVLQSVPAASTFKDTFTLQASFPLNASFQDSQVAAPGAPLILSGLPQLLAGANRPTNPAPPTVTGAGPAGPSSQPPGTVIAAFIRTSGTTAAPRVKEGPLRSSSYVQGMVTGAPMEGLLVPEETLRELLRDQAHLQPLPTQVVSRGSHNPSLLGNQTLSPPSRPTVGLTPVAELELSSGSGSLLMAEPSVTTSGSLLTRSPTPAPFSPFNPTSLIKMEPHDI
CRX, sequence (O43186 whole entry): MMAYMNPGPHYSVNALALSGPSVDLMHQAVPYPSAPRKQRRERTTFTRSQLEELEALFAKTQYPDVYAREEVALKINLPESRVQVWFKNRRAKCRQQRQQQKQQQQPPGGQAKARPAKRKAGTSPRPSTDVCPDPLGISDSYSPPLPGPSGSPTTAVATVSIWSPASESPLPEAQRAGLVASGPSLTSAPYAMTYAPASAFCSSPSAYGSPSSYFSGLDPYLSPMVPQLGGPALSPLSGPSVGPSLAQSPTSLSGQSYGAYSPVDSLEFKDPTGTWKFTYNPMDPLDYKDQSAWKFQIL

On to CTGTTT, for which the binding signal with FEV was 1.41 fold enrichment (6-mer frequency, TF over GST control); with ETV5, 1.42 fold enrichment (6-mer frequency, TF over GST control); in the assay with HSF1, 1.13 fold enrichment (6-mer frequency, TF over GST control); with SPIC, 1.31 fold enrichment (6-mer frequency, TF over GST control); with ELF4, 1.38 fold enrichment (6-mer frequency, TF over GST control); in the assay with ELK4 it was 1.29 fold enrichment (6-mer frequency, TF over GST control). For the same sequence, the binding signal in the assay with ETV2 is 1.4 fold enrichment (6-mer frequency, TF over GST control); with ELF3, 1.14 fold enrichment (6-mer frequency, TF over GST control); in the assay with CRX, 1.08 fold enrichment (6-mer frequency, TF over GST control); with ETV1 it was 1.5 fold enrichment (6-mer frequency, TF over GST control); in the assay with ERF, 1.37 fold enrichment (6-mer frequency, TF over GST control); with ETV3L, 1.49 fold enrichment (6-mer frequency, TF over GST control). Moreover, the binding signal with ETS2 was 1.45 fold enrichment (6-mer frequency, TF over GST control); with SPDEF it was 1.42 fold enrichment (6-mer frequency, TF over GST control); in the assay with ETV7 it was 1.38 fold enrichment (6-mer frequency, TF over GST control); in the assay with ELF5, 1.62 fold enrichment (6-mer frequency, TF over GST control); with ETV3, 1.36 fold enrichment (6-mer frequency, TF over GST control); with ETV6, 1.49 fold enrichment (6-mer frequency, TF over GST control).
